Values joined by “and” are separate entries in the source; they are usually repeats but may differ in a detail not shown here. Equal entries are not always repeated. Hit rate of the full screen: of about 16,000 compounds, about 5,700 (36%) were called active. Inconclusive results (about 24%) are left out. Calls follow the shape of the dose curve; as a rule, active = well fitted curve in the direction sought with a large enough effect; inconclusive = small, poorly fitted or top-dose-only effect, or effect the other way; inactive = no such curve, though single readings can be large or run the other way. This is one part of the list. Peptide text beside a SMILES is read from it. * marks the point of attachment. Cbz = O=C(OCc1ccccc1)*
% is scaled to controls: 0 for no effect and ±100 for the full control effect.

The target in this assay is Cytochrome P450 1A2 (Homo sapiens) (UniProt P05177). Kind of assay: Cytochrome panel assay with activity outcomes. The following applies: recombinant CYP, pro-luciferin dealkylation, luminescence, p450-cyp1a2; series mostly up to 57.1 µM.
Cytochrome P450 1A2 (Homo sapiens), sequence (P05177 whole entry, looked up): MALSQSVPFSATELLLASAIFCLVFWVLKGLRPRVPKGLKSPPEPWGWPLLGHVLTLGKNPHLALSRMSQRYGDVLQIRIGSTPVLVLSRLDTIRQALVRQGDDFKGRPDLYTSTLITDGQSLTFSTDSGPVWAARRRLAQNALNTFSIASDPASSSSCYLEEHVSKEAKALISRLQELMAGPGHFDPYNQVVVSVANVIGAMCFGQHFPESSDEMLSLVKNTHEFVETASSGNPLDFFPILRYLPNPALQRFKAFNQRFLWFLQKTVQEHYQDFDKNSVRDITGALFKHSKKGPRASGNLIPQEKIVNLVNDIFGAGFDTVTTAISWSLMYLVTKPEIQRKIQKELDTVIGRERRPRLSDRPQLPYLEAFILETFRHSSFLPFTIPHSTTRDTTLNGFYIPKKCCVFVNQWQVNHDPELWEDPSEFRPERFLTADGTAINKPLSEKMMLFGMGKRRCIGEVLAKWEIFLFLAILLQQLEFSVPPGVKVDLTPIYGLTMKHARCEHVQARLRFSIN
In the case of `O=C(O)/C(=C/c1c(C(=O)O)[nH]c2cc(Cl)cc(Cl)c12)c1ccccc1`, the AC50 – broadly, the concentration at which the activity in the assay is half-maximal – is 12.6 µM (active).

Take `CCCCc1c2ccccc2nc2[nH]c3ccccc3c12`: the AC50 is 0.2 µM (active).

Regarding `CCOC(=O)Cc1csc(NC(=O)CCCCCN2C(=O)c3ccccc3C2=O)n1`, the concentration at half-maximal activity (AC50) is 1.78 µM (active).

With `C[N+]1(C)CCC(=C(c2ccccc2)c2ccccc2)CC1`, the activity, negative = inhibition was -2.16% [at 25.6 µM] (inactive).

For the molecule `CN1CCN(c2ncc3nc(-c4ccc(Cl)cc4)c(=O)n(C4CC4)c3n2)CC1`, the AC50 was 15.8 µM (active).

On to `Clc1ccccc1-c1ccc2ncnc(N3CCNCC3)c2c1`, for which the half-maximal activity concentration (AC50) is 2 µM (active).

Consider `Cc1ccc(COn2c(-c3ccc(Cl)cc3)nc3ccc([N+](=O)[O-])cc32)cc1`, for which the AC50 is 0.398 µM (active).

Turning to `COc1ccc2nc(NC(C)=O)sc2c1`, the AC50 is 3.55 µM (active).

For the molecule `COc1ccc(CNC(=O)C2CSC(=O)C2)cc1` (centres undefined), the AC50 entry is “inactive”.

Regarding `CCOC(=O)c1cc(CC)sc1NC(=O)C(c1ccccc1)c1ccccc1`, the AC50 entry was “inactive”.

As to `c1ccc(C(CCN2CC3CCC(CC3)C2)c2ccccc2)cc1`, the activity, negative = inhibition is 9.33% [at 11.4 µM] (inactive).

In the case of `COc1cccc(-c2nccc(N(C)Cc3ccco3)n2)c1`, the AC50 was 0.631 µM (active).

As to `CCCCCCCCCCCCC/C=C\[C@@H](O)[C@H](CO)NC(C)=O`, the AC50 was 20 µM (active).

Consider `COc1ccc2c(Cl)cc(NC(=S)Nc3ccccc3)nc2c1`, for which the AC50 is 0.398 µM (active).

Consider `COc1ccc(C(=O)N2CCC3(CCCN(Cc4ccccc4)C3)CC2)cc1`, for which the AC50 entry was “inactive”.

With `COc1ncc2ncc(=O)n(Cc3cccs3)c2n1`, the half-maximal activity concentration (AC50) was 10 µM (active).

`NC(=O)c1ccc(C2SCC(=O)N2Cc2ccccc2)cc1` (centres undefined): the AC50 result is “inactive”.

With `COc1ccc(C(=O)N/C(=C/c2cccs2)C(=O)NCCCn2ccnc2)cc1OC`, the AC50 result was “inactive”.

Turning to `COC(=O)CCC(NC(=O)OCc1ccccc1)C(=O)NC(CC(C)C)C(=O)OC` (centres undefined) (Cbz-Glu(OMe)-Leu-OMe; configuration not given here), the AC50 entry was “inactive”.

Consider `CCOC(=O)c1cnc2c(cnn2CC)c1NN=C(C)C`, for which the AC50 is 501 nM (active) and 126 nM (active).

As to `COc1ccc(NC(=O)N2CC[C@@]3(CCCN(C(=O)c4cnccn4)C3)C2)cc1`, the AC50 result is “inactive”.

`COc1ccc(NC(=O)N2CCCC3(CCN(C(=O)c4cc(C(F)(F)F)cc(C(F)(F)F)c4)CC3)C2)cc1`: the AC50 entry was “inactive”.

In the case of `COc1ccc(NC(=O)N2CCCC3(CCN(C(=O)c4c(C)noc4C)CC3)C2)cc1`, the AC50 entry was “inactive”.

Turning to `COCCCNC(=O)CN(c1ccc(OC)cc1)S(=O)(=O)c1ccc(NC(C)=O)cc1`, the AC50 entry is “inactive”.

Take `C[C@@H]1C[C@H](C)CN(S(=O)(=O)c2cc(Cl)c(Oc3ccc([N+](=O)[O-])cc3Cl)c(Cl)c2)C1`: the activity, negative = inhibition is -15.8% [at 11.4 µM] (inactive).

On to `COc1ccc(O[C@H]2C=C[C@@H](c3ccccc3)O[C@H]2COC(=O)CC/C(C)=N\O[C@@H](C)CN2CCCCc3nc(C)c(C)cc32)cc1`, for which the activity, negative = inhibition is -2.12% [at 11.4 µM] (inactive).

Regarding `Cl/C(=C\n1cncn1)c1ccc(Cl)cc1Cl`, the AC50 was 0.0631 µM (active).

As for `Cc1cnn(CCC(=O)NNC(=S)Nc2ccc(F)cc2)c1`, the AC50 result is “inactive”.

`Cc1ccc(N(C(=O)c2csnn2)C(C(=O)NC(C)(C)C)c2cccs2)cc1` (centres undefined): the AC50 result was “inactive”.

Turning to `Cc1noc(C)c1-c1nc(NCc2cccs2)c2ccccc2n1`, the AC50 was 0.2 µM (active).

Take `COc1ccc(-c2nc3cnc(N(C)C)nc3n(Cc3cccs3)c2=O)cc1`: the AC50 is 1.58 µM (active).

With `CCc1ccccc1OC[C@@H](O)CN[C@H]1CCCc2ccccc21`, the AC50 is 12.6 µM (active).

As to `NC/C=C\C(=O)O`, the AC50 entry was “inactive”.

As for `O=S(=O)(c1ccccc1)c1cnn2c(C(F)(F)F)cc(-c3ccc(F)cc3)nc12`, the AC50 is 0.794 µM (active).

In the case of `COc1ccc(NC(=O)CN2c3cccc4cccc(c34)S2(=O)=O)cc1`, the AC50 is 3.16 µM (active).

As for `CCN1C(=O)[C@H]2[C@H]3[C@H](O)[C@H](O)C/C(=N/OCC(C)C)[C@@H]3CC[C@@H]2C1=O`, the activity, negative = inhibition is -10.8% [at 11.4 µM] (inactive).

As to `S=C(S)O[C@@H]1C[C@@H]2C[C@H]1[C@@H]1CCC[C@H]21`, the AC50 result was “inactive”.

Consider `Cc1nc2cnc(Nc3ccccc3)nc2n(C)c1=O`, for which the AC50 is 1.26 µM (active).

In the case of `COc1ccccc1C(=O)O/N=C1/CCCc2c1ccc(OC)c2[N+](=O)[O-]`, the AC50 was 0.447 µM (active).

As for `CC(c1ccccc1C(O)c1ccccc1)N(C)C` (centres undefined), the AC50 result was “inactive”.

In the case of `CCOC(=O)c1c(NC(=O)/C=C/c2ccc3c(c2)OCO3)sc(C)c1C`, the AC50 result is “inactive”.

Regarding `Cc1ccc(OCC(=O)NC2=NCCS2)cc1`, the AC50 was 8.91 µM (active).

For `CC(=O)O[C@]1(C(C)=O)CC[C@@H]2[C@@H]3C=C(C)C4=CC(=O)CC[C@@]4(C)[C@H]3CC[C@]21C`, the AC50 result is “inactive”.

As to `COC(=O)c1[nH]c2cc(OC)ccc2c1NC(=O)c1ccc2c(c1)OCO2`, the AC50 was 2.51 µM (active).

`NC(=O)N1c2ccccc2C=Cc2ccccc21`: the AC50 entry was “inactive”.

Turning to `CO[C@H]1COC(=O)[C@H]2CCCN2C(=O)C/C=C\[C@@H](C)[C@H](OC)COC(=O)C/C=C\[C@@H]1C`, the activity, negative = inhibition was 1.68% [at 11.4 µM] (inactive).

As for `O=c1cnc2cnc(Oc3cccc(Cl)c3)nc2n1C[C@H]1CCCO1`, the AC50 is 5.01 µM (active).

Take `O=c1c2ccc(Cl)cc2nc(-c2cccc(C(F)(F)F)c2)n1O`: the half-maximal activity concentration (AC50) was 1.26 µM (active).

Take `Cn1cccc1C(=O)N1CCC2(CCCN(Cc3ccccc3)C2)CC1`: the AC50 result is “inactive”.

Turning to `CCOc1c2ccc(C(=O)NCCc3cccs3)cc2nn1CC`, the AC50 is 8.91 µM (active).

Take `CN(C)c1ncc2nc(-c3ccc(F)cc3)c(=O)n(C[C@H]3CCCO3)c2n1`: the AC50 was 2.51 µM (active).

Consider `O=C1Nc2cc(C(=O)N3CCOCC3)ccc2SC1N1CCOCC1` (centres undefined), for which the AC50 entry is “inactive”.

As for `CCCCNc1c(C(=O)OCC)c(C)nc2c1cnn2CC`, the AC50 is 63.1 nM (active) and 631 nM (active).

As to `CCCn1c(=O)c2[nH]c(C3CCCC3)nc2n(CCC)c1=O`, the AC50 was 0.251 µM (active).

As to `CCC(=O)NCc1c(Cl)cccc1-n1cccc1`, the AC50 was 14.1 µM (active).

Regarding `Cc1ccc(OCC(=O)N/N=C\c2c(C)n(C)c3ccccc23)c([N+](=O)[O-])c1`, the AC50 was 0.562 µM (active).

As to `COc1cc(NCCC(=O)O)c2ncccc2c1`, the activity, negative = inhibition is -18.1% [at 11.4 µM] (inactive).

Consider `Cc1ccccc1OCCCN1CCCC1`, for which the AC50 entry was “inactive”.

Take `CNc1cc(-c2c(C)noc2C)ncn1`: the AC50 is 5.01 µM (active).

For `O=C(CC1C(=O)N(c2ccc(Cl)cc2)C(=S)N1CCc1ccncc1)Nc1ccc(F)cc1` (centres undefined), the AC50 was 5.01 µM (active).

For the molecule `O=C(NCc1ccccc1)c1cccc(COc2cccc(Cl)c2)c1`, the AC50 is 17.8 µM (active).

As for `CC#CCCCC(=O)Nc1cc(OC)nc(OC)n1`, the half-maximal activity concentration (AC50) was 0.355 µM (active).

Regarding `O=[N+]([O-])c1ccc([C@@H](Nc2ccccc2)c2ccc3cccnc3c2O)cc1`, the activity, negative = inhibition was -21.3% [at 2.29 µM] (inactive).

As to `Cn1cccc1C(=O)N1CCC2(CC1)CN(Cc1ccc(C#N)cc1)C2`, the AC50 result was “inactive”.

In the case of `Cn1cccc1C(=O)N1CCC[C@@]2(CCN(Cc3ccc(C#N)cc3)C2)C1`, the AC50 result was “inactive”.

For `COc1ccc(OC)c(NC(=O)c2c3c(nc4ccccc24)CCC3)c1`, the AC50 is 12.6 µM (active).

As for `O=C(Nc1cccc(F)c1)N1CCC2(CC1)CCN(C(=O)c1ccco1)CC2`, the AC50 result was “inactive”.

`COC(=O)c1c(-c2cc(OC)c(OC)c(OC)c2)c2ccnc(OCc3ncccn3)c2c(=O)n1Cc1ccnc(C)c1`: the AC50 entry is “inactive”.

As to `CCCn1c(=O)c2[nH]c(-c3ccccc3)nc2n(CCC)c1=O`, the AC50 is 0.0794 µM (active).

Consider `CCCCN(CC)Cc1ccc(CNC(=O)Nc2ccc(OC)cc2OC)o1`, for which the AC50 result is “inactive”.

As to `CCN(CCCNC(=O)CC(C(=O)N1CCc2ccccc21)n1ccnc1)c1ccccc1` (centres undefined), the AC50 was 3.16 µM (active).

Take `C=CCn1c(SCC(=O)Nc2c(C)n(C)n(-c3ccccc3)c2=O)nc2sc(C)c(-c3ccccc3)c2c1=O`: the AC50 result was “inactive”.

`FC(F)(F)c1ccccc1-c1nc(N2CCNCC2)c2ccccc2n1`: the AC50 was 10 µM (active).

As to `O=C1C2C3C=CC(C3)C2C(=O)N1/N=C/c1cn(Cc2ccccc2)c2ccccc12` (centres undefined), the AC50 is 15.8 µM (active).

The values are drawn from PubChem BioAssay AID1851 (National Center for Advancing Translational Sciences (NCATS), 2009).
